{"source": "PubChem BioAssay (Tox21)", "note": "Inconclusive results are not listed. A number with no mark means an inactive call. Activity calls are given as the source filed them. The call rests on the fitted dose curve; in most records, active means well fitted cell-killing curve with a large enough effect in the repeat runs; inconclusive means weak or mixed curves, or effect the other way; inactive means flat fitted curve, though single readings scatter. Positions of bridges follow the written chain, without caps; N, C: chain ends. Non-standard residues stand in square brackets, D forms with d. Residues, ends and D or L forms follow the SMILES beside them. hArg = N=C(N)NCCCC[C@H](N)C(=O)O; Mpa = O=C(O)CCS", "data": [{"experiment": "qHTS assay to identify small molecule antagonists of the constitutive androstane receptor (CAR) signaling pathway - cell viability counter screen (AID 1224837); further: on the % scale 0 is the no-effect control and ±100 the full control effect; nearly all actives have a fitted effect of over 45% in size", "conditions": "HepG2-CYP2B6-hCAR viability, CellTiter-Fluor, 23 h, co-treated with 50 nM CITCO; series mostly up to 92.4 µM", "text": "National Center for Advancing Translational Sciences [NCATS]\nNIH Chemical Genomics Center [NCGC]\nU.S. Environmental Protection Agency [EPA]\nNational Institutes of Environmental Health Sciences [NIEHS]\nNational Toxicology Program [NTP]\nU.S. Food and Drug Administration [FDA]\nThe constitutive androstane receptor (CAR) is a nuclear receptor which regulates multiple drug metabolizing enzymes (DMEs) and transporters. Activating CAR will generally increase the transcription and subsequent translation of CYP2B6 and CYP3A4. These two DMEs represent about 50% of the drug metabolizing potential in the body. When CAR is deactivated, the metabolizing potential in the body will decrease, subsequently increasing the toxicity in the body or lowering the therapeutic potential of a pro-drug. Recently, there have also been studies performed indicating CARs role in energy metabolism and cancer therapy. Therefore, inhibiting CARs activity could have a potential effect on diabetes and cancer. Identifying environmental toxins and compounds which modulate CAR, through the use of the Tox21 10K compound collection, will be an important step in determining the toxicity and potential therapeutic effects these factors will have on the human body. To differentiate true CAR antagonists from cytotoxic substances, the assay is multiplexed with a cell viability assay.\nTox21 Assay Protocol Summary:\nA double-stable (hCAR and CYP2B6-2.2kb) transfected cell line, derived from human hepatoma (HepG2) cells, was utilized for the duration of the quantitative high-throughput screens. The HepG2-CYP2B6-hCAR cells were dispensed at 2500 cells/4 uL/well in 1536-well white solid bottom plates using a Multidrop Combi. After the assay plates were incubated at 37 C/5% CO2 for 4 hrs, 23 nL of compounds at 15 concentrations (from 5-48 columns) or positive control (from 1 to 4 columns) were transferred to the assay plates using a Pintool station. One uL of CITCO (final concentration = 50 nM) was added, using a Flying Reagent Dispenser, inside each well. After a 23 hr incubation period at 37 C/5% CO2, 1 uL of CellTiter-Fluor reagent was added into each well of the assay plates using a Flying Reagent Dispenser. The fluorescence intensity in the plates was then measured using a ViewLux plate reader.", "values": [{"smiles": "CC(C)C1OCCN1CCOC(=O)NCCCCCCNC(=O)OCCN1CCOC1C(C)C", "note": "(stereo not given)", "outcome": "inactive"}, {"smiles": "CCC(C)C(C)=O", "note": "(stereo not given)", "outcome": "inactive"}, {"smiles": "CCN1CCCC1CN", "note": "(stereo not given)", "outcome": "inactive"}, {"smiles": "O=NN(CCCl)C(=O)NC1CCCCC1", "outcome": "inactive"}, {"smiles": "N[C@@H](Cc1ccc(O)cc1)C(=O)O", "activity change, negative = cytotoxicity": "8.2% [at 8.39 µM]"}, {"smiles": "C=Cc1ccc(C(C)(C)C)cc1", "outcome": "inactive"}, {"smiles": "COC(C)(OC)OC", "outcome": "inactive"}, {"smiles": "C[C@@H](O)C(=O)O", "outcome": "inactive"}, {"smiles": "CC(C)=CCC[C@@](C)(O)[C@H]1CC=C(C)CC1", "outcome": "inactive"}, {"smiles": "O=C(Cl)c1ccccc1[N+](=O)[O-]", "outcome": "inactive"}, {"smiles": "CCCCCC(C)O", "note": "(stereo not given)", "outcome": "inactive"}, {"smiles": "CC(=O)CCC1=C(C)CCCC1(C)C", "outcome": "inactive"}, {"smiles": "C=C(C)[C@@H]1CC=C(C)CC1", "outcome": "inactive"}, {"smiles": "CCOc1ccccc1OCC1CNCCO1", "note": "(stereo not given)", "outcome": "inactive"}, {"smiles": "CCCCOC(=O)[C@H](C)O", "outcome": "inactive"}, {"smiles": "O=Cc1ccccc1Cl", "outcome": "inactive"}, {"smiles": "Nc1nc(-c2ccccc2)c(Br)c(=O)[nH]1", "outcome": "inactive"}, {"smiles": "O=C(O)CONC(=O)c1ccccc1", "outcome": "inactive"}, {"smiles": "CN(C)CCCO[C@@H]1[C@H]2OC(C)(C)O[C@H]2O[C@@H]1C(O)CO", "note": "(stereo not given in full)", "outcome": "inactive"}, {"smiles": "CC/C=C\\CCOC(=O)c1ccccc1O", "outcome": "inactive"}, {"smiles": "O=C=NCC1CCCC(CN=C=O)C1", "note": "(stereo not given)", "outcome": "inactive"}, {"smiles": "CC(N)CCCC(C)(C)O", "note": "(stereo not given)", "outcome": "inactive"}, {"smiles": "CO/N=C(/C(=O)N[C@@H]1C(=O)N2C(C(=O)[O-])=C(C[n+]3ccn4ncccc43)CS[C@H]12)c1nsc(N)n1", "outcome": "inactive"}, {"smiles": "C=CCN1C[C@H](C(=O)N(CCCN(C)C)C(=O)NCC)C[C@@H]2c3cccc4[nH]cc(c34)C[C@H]21", "outcome": "inactive"}, {"smiles": "CC(=O)OCC(=O)Nc1cc(C#N)cc(NC(=O)COC(C)=O)c1Cl", "outcome": "inactive"}, {"smiles": "O=C(O)[C@H](O)c1ccccc1", "outcome": "inactive"}, {"smiles": "N[C@@H](CSCCCO)C(=O)O", "activity change, negative = cytotoxicity": "10% [at 19 µM]"}, {"smiles": "CCCCSCCCC", "outcome": "inactive"}, {"smiles": "CCN(CC)CCN", "outcome": "inactive"}, {"smiles": "Cc1ccc(C)c([N+](=O)[O-])c1", "outcome": "inactive"}, {"smiles": "C#CCN[C@@H]1CCc2ccccc21", "outcome": "inactive"}, {"smiles": "CCCC(CC)c1ccccc1", "note": "(stereo not given)", "outcome": "inactive"}, {"smiles": "ONc1ccccc1", "outcome": "inactive"}, {"smiles": "NC(=O)[C@@H]1CSSCCC(=O)N[C@@H](CCCCN=C(N)N)C(=O)NCC(=O)N[C@@H](CC(=O)O)C(=O)N[C@@H](Cc2c[nH]c3ccccc23)C(=O)N2CCC[C@H]2C(=O)N1", "note": "([Mpa][hArg]GDWPC-NH2; disulfide 1-7)", "outcome": "inactive"}, {"smiles": "COc1ccc(CCO)cc1", "outcome": "inactive"}, {"smiles": "OCC1(CO)COCOC1", "outcome": "inactive"}, {"smiles": "Cc1c(NC(=O)c2cccnc2)c(=O)n(-c2ccccc2)n1C", "outcome": "inactive"}, {"smiles": "CCCCCCCCCCCCCCCCCCOCCO", "activity change, negative = cytotoxicity": "0.177% [at 19 µM]"}, {"smiles": "CN1CCOC(c2ccccc2)c2ccccc2C1", "note": "(stereo not given)", "outcome": "inactive"}, {"smiles": "CO[C@@]1(NC(=O)Cc2cccs2)C(=O)N2C(C(=O)O)=C(COC(N)=O)CS[C@@H]21", "outcome": "inactive"}]}]}
